# According to PubChem BioAssay AID743279 (National Center for Advancing Translational Sciences (NCATS), 2014):
# Out of some 360,000 compounds screened, about 17,000 (4.7%) were called active. Roughly 5% stayed inconclusive and do not appear here. Rule as the data show it: active = activity change below about -50%; inconclusive = mostly about -30% to -49%; inactive = weaker than that. The full list was thinned out, with actives kept by preference.
# Experiment: qHTS for Inhibitors of Inflammasome Signaling: IL-1-beta AlphaLISA Primary Screen
# Settings: THP-1 LPS/ATP IL-1B secretion, 16 h; at 57.5 µM, stronger effect = lower value
# How it was run: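 Secreted IL-1B measured by AlphaLISA bead assay after 16 h compound exposure of THP-1 cells; compounds (final up to 57.5 uM) added 1 h before LPS (250 ng/mL) and ATP (1.25 mM) stimulation; lower signal means less secretion.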
# % is scaled to controls: 0 for no effect and ±100 for the full control effect.
row,SMILES,activity change
1,COc1ccc(-c2csc3ncnc(N4CCN(S(=O)(=O)c5cccc(F)c5)CC4)c23)cc1,-1.57% (inactive)
2,CCC(CC)C(C(=O)NC1CCCC1)N1CCN(c2cc(C)nc3ccccc23)CC1 (stereo not given),-20.5% (inactive)
3,O=C(CSc1ccccc1)Nc1ccc(C(=O)Nc2cccc(O)c2)cc1,3.28% (inactive)
4,CC1CN/C(=C\C(=O)c2ccc(Br)cc2)C(=O)N1 (stereo not given),-2.3% (inactive)
5,O=C(C1=C[C@H](C2CC2)C[C@H](OCc2ccc(CO)cc2)O1)N1CCN(Cc2ccccc2)CC1,-22.6% (inactive)
6,CCC(C)NC(=O)c1ccc(NC(=O)CC2SC(N3CCCCC3)=NC2=O)cc1 (stereo not given),-15.8% (inactive)
7,Cc1ccc([C@H]2C[C@H](O)[C@@H](n3cc(COC(=O)c4ccccc4)nn3)CN2CC2CCCCC2)cc1,-1.43% (inactive)
8,COc1ccccc1C(=O)NC(=S)Nc1ccc(N2CCOCC2)cc1,-16.4% (inactive)
9,Cc1nn(-c2ccccc2)c(C)c1/C=N/NC(=O)CSc1nc2ccccc2c(=O)n1-c1ccccc1,12% (inactive)
10,CC1(C(=O)NS(=O)(=O)c2ccccc2Cl)CCN1C(=O)c1cccc(F)c1 (stereo not given),22.3% (inactive)
11,O=C(NC(=O)c1cc(OCC(F)(F)F)ccc1OCC(F)(F)F)Nc1ccccc1,-63.5% (active)
12,O=C(NCc1ccccc1)c1cccc(NC(=O)C2CCCCC2)c1,-13.6% (inactive)
13,O=C(NCC1CCCCC1)c1cc(S(=O)(=O)N2CCCCC2)ccc1N1CCOCC1,-0.256% (inactive)
14,COC(=O)c1ccccc1N=NNc1ccc([N+](=O)[O-])cc1,-18.2% (inactive)
15,COc1cc2[nH]c(=O)n(Cc3ccc(C(=O)NC4CCN(Cc5ccccc5)CC4)cc3)c(=O)c2cc1OC,2% (inactive)
16,CN(Cc1ccccc1)C(=O)CCC1CCN(C(=O)c2ccco2)CC1,-7.63% (inactive)
17,CCCN(CC(=O)Nc1ccccc1C)C(=O)c1ccc(OCC(=O)N2CCOCC2)c(OCC)c1,-6.14% (inactive)
18,O=C(NCC1CCN(Cc2ccccc2Cl)CC1)Nc1cccc(Cl)c1,-75% (active)
19,OC(COc1ccc(Br)cc1)CN1CCCC1 (stereo not given),-27.2% (inactive)
20,Cc1ccc(-c2c[n+](CC(=O)Nc3ccccc3)c3n2CCC3)cc1,-60.8% (active)
21,O=C(Nc1nnc(CCOCCOCCc2nnc(NC(=O)c3ccco3)s2)s1)c1ccco1,-5.99% (inactive)
22,O=C(CCl)Nc1cccc(CP(=O)(c2ccccc2)c2ccccc2)c1,-99.8% (active)
23,CC1(C(=O)Nc2cccnc2)Cc2c(-c3ccccc3)ccnc2O1 (stereo not given),-18% (inactive)
24,CCCc1cc(=O)n2[nH]c(SCc3ccccc3)nc2n1,12.3% (inactive)
25,O=C(CN1C(=O)NC2(CCCCCCC2)C1=O)NCc1ccc(F)cc1,-15.9% (inactive)
26,CCC1CCCCN1C(=S)NC(=O)c1ccco1 (stereo not given),-6.58% (inactive)
27,COC(=O)[C@@]12C[C@@H](CC(=O)N3CCC(c4ccccc4)CC3)C(=O)N(Cc3ccccc3)C1=CCC(C)(C)C2,-70.2% (active)
28,O=C(NCc1ccccc1)c1onc(CSc2nc3ccccc3[nH]2)c1C(=O)NCc1ccccc1,-5.65% (inactive)

row,SMILES,activity change
1,S=C(NCCCc1ccccc1)Nc1ccc(Br)cc1,-85.8% (active)
2,CCc1nc2c(OCc3ccccc3)cccn2c1N(C)C(=O)c1ccco1,-17.3% (inactive)
3,Cc1ccc(Nc2nc(C)cc(C)c2C(N)=O)cc1,19.4% (inactive)
4,Cc1coc2c(O)cc3c(c12)OC1(N2CCCCC2)C(=O)NCCCC31 (stereo not given),-99.3% (active)
5,COc1ccc(CCNC(=O)COC(=O)Cc2cc(OC)c(OC)c(OC)c2)cc1,28% (inactive)
6,CCc1nc2ccc(C(=O)NC3CCN(Cc4ccccc4)CC3)cn2c1N(CC)CCOC,-7.01% (inactive)
7,CC1(C)NC(=O)N(CC(=O)Nc2ccc(-c3ccccc3)cc2)C1=O,4.98% (inactive)
8,O=C(c1ccc(=O)[nH]c1)N(Cc1ccco1)C1(C(=O)NC2CCCCC2)CCCCC1,-5.54% (inactive)
9,C[C@H](CO)N1C[C@H](C)[C@@H](CN(C)C(=O)c2cnccn2)Oc2ncc(Br)cc2C1=O,33.8% (inactive)
10,c1ccc(-c2nnc(N3CCOCC3)c3ccccc23)cc1,-6.84% (inactive)
11,COc1cc2ccccc2cc1C(=O)N(CCN(C)C)c1nc2c(F)cccc2s1,14.7% (inactive)
12,CCOc1c(OC)cc(C2C(C#N)=C(N)Oc3n[nH]c(-c4ccncc4)c32)cc1OC (stereo not given),25.5% (inactive)
13,COc1ccc([C@H]2CC(=O)C[C@@H](CCn3cc(CC4CCCC4)nn3)O2)cc1,10.9% (inactive)
14,O=C(c1ccncc1)N1CCN(c2ccc3ccccc3n2)CC1,5.08% (inactive)
15,COC(=O)c1ccc2nc(-c3ccc(F)cc3)c(Cc3ccc(C)cc3)n2c1,14.8% (inactive)
16,COc1cccc(/C=C2\SC(=S)N(CCCC(=O)N3CCOCC3)C2=O)c1,-22.2% (inactive)
17,CCc1ccccc1NC(=O)CSc1nnc([C@@H](NC(=O)OC(C)(C)C)C(C)CC)o1 (stereo not given in full),9.72% (inactive)
18,CC1(c2ccccc2)CC(C)(C)N(C(=O)c2cc([N+](=O)[O-])cc([N+](=O)[O-])c2)c2ccccc21 (stereo not given),5.37% (inactive)
19,COc1ccc2c(c1)O/C(=C\c1ccccc1O)C2=O,45.7% (inactive)
20,CCOc1ccccc1/C=N/Nc1nc2ccccc2o1,0% (inactive)
21,CN(O)C(=S)c1ccccc1,-116% (active)
22,c1ccc(C(=NNc2nc3ccccc3s2)c2ccccn2)cc1,-21.7% (inactive)
23,CCOC(=O)C1(C)CCCN(C(=O)c2ccc(F)c(Cl)c2)C1 (stereo not given),7.31% (inactive)
24,CC(=O)C1=CCC(c2ccccc2)N(S(=O)(=O)c2ccc(C)cc2)C1 (stereo not given),0% (inactive)
25,COc1cc(Cn2c3ccc(NC(=O)CC(C)c4ccccc4)cc3c(=O)n2C)ccc1F (stereo not given),-18% (inactive)
26,CCCCNc1nc2c(c(=O)n(C)c(=O)n2C)n1Cc1cccc(OC)c1,-59.5% (active)
27,CCC(C)c1ccccc1N1CC(C(=O)N2CCN(S(=O)(=O)c3ccc(F)cc3)CC2)CC1=O (stereo not given),-6.2% (inactive)
